From PubChem BioAssay (NCATS) come the findings set out here.

Each structure is given as a SMILES string. Records with an inconclusive call do not appear. Active and inactive are the calls of the source. Calls follow the shape of the dose curve; as a rule, active = well fitted inhibition curve with a large enough effect; inconclusive = small, poorly fitted or top-dose-only effect; inactive = flat fitted curve, though single readings scatter.

What all share (assay): qHTS profiling for inhibitors of Plasmodium falciparum proliferation (AID 504749); also: nearly all actives have a fitted effect of over 60% in size
Details in all cases: P. falciparum in erythrocytes, SYBR Green DNA, 72 h; series mostly up to 28.7 µM

One assay deals with ATS95. The gist of the method: (§1)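 Each compound contacts P. falciparum-infected red blood cells for 72 h at 37 C; lysis buffer (Tris, EDTA, saponin, Triton X, SYBR Green I) is added and fluorescence measured next morning; values normalized to controls.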
In a further assay the test system is C2A. The gist of the method: as §1
The test system of another assay is CP185. The gist of the method: as §1
In the next assay the test system is CP191. The gist of the method:
as §1

The next assay deals with CP192. The gist of the method:
as §1

The subject of another assay is CP194. The gist of the method: as §1
For the next assay, the system named is CP201. The gist of the method:
as §1

Another assay deals with CP203. The gist of the method:
as §1

Another assay has as its system CP211. The gist of the method:
as §1

Another assay deals with CP217. The gist of the method: as §1
The test system of a further assay is CP237. The gist of the method:
as §1

For another assay, the system named is CP238. The gist of the method: as §1
Another assay has as its system CP247. The gist of the method:
as §1

Another assay deals with CP250. The gist of the method: as §1
The next assay has as its system CP252. The gist of the method:
as §1

The test system of the next assay is CP256. The gist of the method:
as §1

Another assay concerns CP260. The gist of the method:
as §1

The next assay relates to CP262. The gist of the method:
as §1

A further assay has as its system CP265. The gist of the method: as §1
In a further assay the test system is CP215. The gist of the method:
as §1
Potency is read from the fitted curve at half-maximal effect.

`CC(C)(C)NC[C@H](O)COc1cccc2c1CCCC2=O`: the Potency result in the assay with ATS95, in the assay on C2A, in the assay with CP185, with CP191, in the assay with CP192 and in the assay on CP194 was “inactive” each time. Further, the Potency result with CP201, with CP203, with CP211, in the assay on CP217, in the assay with CP237 and in the assay with CP238 was “inactive” each time. In addition, the Potency result with CP247, with CP250, with CP252, with CP256, in the assay on CP260 and with CP262 was “inactive” each time. The Potency result in the assay on CP265 is “inactive”.
For `CCOc1ccc(NC(C)=O)cc1`, the Potency result in the assay on ATS95, with C2A, with CP185, in the assay on CP191, in the assay with CP192 and in the assay on CP194 was “inactive” throughout. The Potency entry with CP201, in the assay with CP203, with CP211, in the assay with CP217, with CP237 and in the assay on CP238 was “inactive” each time. The Potency entry in the assay with CP247, with CP250, in the assay with CP252, with CP256, with CP260 and in the assay with CP262 was “inactive” in each case. In addition, in the assay with CP265, the Potency entry was “inactive”.
For the compound `CCOc1ccccc1C(N)=O`, the Potency entry in the assay with ATS95, in the assay on C2A, with CP185, with CP191, in the assay with CP192 and in the assay on CP194 was “inactive” each time. Moreover, the Potency entry in the assay with CP201, with CP203, in the assay on CP211, in the assay on CP215, in the assay with CP217 and in the assay with CP237 was “inactive” each time. Further, the Potency result with CP238, in the assay on CP247, with CP250, with CP252, with CP256 and with CP260 was “inactive” in each case. Besides, the Potency entry in the assay with CP262 and in the assay on CP265 was “inactive” in each case.
With `NC(=S)N/N=C/c1cccnc1`, the Potency result in the assay on ATS95, in the assay with C2A, in the assay on CP185, with CP191, in the assay on CP192 and with CP194 was “inactive” each time. Besides, the Potency result in the assay on CP201, in the assay with CP203, in the assay with CP211, with CP215, in the assay on CP217 and in the assay on CP237 was “inactive” each time. In addition, the Potency entry in the assay on CP238, with CP250, with CP252, in the assay with CP256, with CP260 and in the assay with CP262 was “inactive” throughout. Moreover, the Potency entry in the assay on CP265 is “inactive”.
As to `CCc1ccc(C(=O)C(C)CN2CCCCC2)cc1` (configuration not stated), the Potency result in the assay on ATS95, in the assay with C2A, in the assay on CP185, with CP191, with CP192 and in the assay on CP194 was “inactive” each time. The Potency entry in the assay with CP201, in the assay with CP203, in the assay with CP211, in the assay on CP215, with CP217 and with CP237 was “inactive” in each case. Moreover, the Potency entry in the assay on CP238, in the assay with CP247, in the assay on CP250, in the assay with CP252, in the assay with CP256 and in the assay on CP262 was “inactive” in each case. In the assay with CP265, the Potency entry is “inactive”.
Turning to `OCCOCCN1CCN(C2=Nc3ccccc3Sc3ccccc32)CC1`, the Potency entry with ATS95, in the assay on C2A, in the assay with CP185, with CP191, in the assay with CP192 and in the assay with CP194 was “inactive” each time. For the same compound, the Potency result in the assay with CP201, in the assay on CP203, with CP211, with CP215, in the assay on CP217 and in the assay with CP238 was “inactive” in each case. For the same compound, the Potency entry in the assay on CP247, in the assay on CP250, in the assay on CP252, in the assay on CP256, in the assay on CP260 and in the assay with CP262 was “inactive” throughout. Also, the Potency entry in the assay on CP265 is “inactive”.
As for `O=C(c1ccc(F)cc1)C1CCN(CCn2c(=S)[nH]c3ccccc3c2=O)CC1`, the Potency is 5.01 µM (active) in the assay on ATS95; 10 µM (active) in the assay on C2A; 7.94 µM (active) with CP185; 11.2 µM (active) in the assay on CP191; 6.75 µM (active) in the assay with CP192; 7.57 µM (active) in the assay with CP194. The Potency in the assay on CP201 was 7.57 µM (active); in the assay on CP203 it was 6.01 µM (active); in the assay on CP211, 6.01 µM (active); in the assay with CP215, 5.36 µM (active); with CP217, 5.01 µM (active); in the assay on CP237, 5.01 µM (active). The Potency is 7.94 µM (active) in the assay with CP238; 4.47 µM (active) with CP247; 10 µM (active) in the assay with CP250; 6.31 µM (active) in the assay with CP252; 8.91 µM (active) in the assay with CP256; 3.16 µM (active) with CP260. Further, the Potency with CP265 was 7.94 µM (active).
`O=C(O)C1(C(=O)O)CCC1.[NH2-].[NH2-].[Pt+2]`: the Potency entry with ATS95, in the assay with C2A, with CP185, in the assay on CP191, with CP192 and in the assay on CP194 was “inactive” each time. For the same compound, the Potency result in the assay with CP201, with CP203, in the assay with CP211, in the assay with CP215, in the assay with CP217 and in the assay on CP238 was “inactive” in each case. In addition, the Potency entry with CP247, in the assay with CP250, in the assay on CP252, in the assay on CP256, in the assay with CP262 and in the assay with CP265 was “inactive” in each case.
`C/C=C/c1ccc(O)c(OC)c1`: the Potency result with ATS95, in the assay with C2A, in the assay with CP185, in the assay with CP191, with CP192 and with CP194 was “inactive” in each case. Also, the Potency result with CP201, in the assay on CP203, with CP211, with CP217, with CP237 and in the assay with CP238 was “inactive” each time. The Potency entry with CP247, in the assay with CP250, with CP252, in the assay with CP256, in the assay with CP260 and in the assay on CP262 was “inactive” in each case. Further, the Potency entry in the assay with CP265 is “inactive”.
On to `N=C(N)N1CCc2ccccc2C1`, for which the Potency result in the assay on ATS95, with C2A, in the assay with CP185, in the assay on CP191, with CP192 and with CP194 was “inactive” throughout. In addition, the Potency entry with CP201, in the assay on CP203, with CP211, with CP215, in the assay with CP217 and with CP237 was “inactive” each time. In addition, the Potency entry with CP238, in the assay with CP247, with CP250, with CP252, in the assay with CP256 and with CP262 was “inactive” throughout. The Potency entry in the assay with CP265 was “inactive”.
Regarding `FC1(F)C(F)(F)C(F)(F)C2(F)C(F)(F)C(F)(F)C(F)(F)C(F)(F)C2(F)C1(F)F` (configuration not stated), the Potency result with ATS95, in the assay on C2A, in the assay on CP185, with CP191, with CP192 and in the assay with CP194 was “inactive” each time. The Potency result in the assay on CP201, with CP203, in the assay with CP211, with CP215, with CP217 and in the assay on CP237 was “inactive” in each case. Also, the Potency result in the assay with CP238, in the assay with CP247, in the assay on CP250, in the assay with CP252, in the assay on CP256 and in the assay on CP262 was “inactive” each time. Further, the Potency entry in the assay with CP265 is “inactive”.
Take `CCc1oc2ccccc2c1C(=O)c1cc(Br)c(O)c(Br)c1`: the Potency entry in the assay on ATS95, with C2A, with CP185, with CP191, in the assay on CP192 and in the assay with CP194 was “inactive” each time. The Potency entry in the assay on CP201, in the assay on CP203, in the assay with CP211, with CP217, in the assay with CP237 and with CP238 was “inactive” throughout. The Potency entry in the assay on CP247, in the assay on CP250, in the assay on CP252, with CP256, with CP260 and in the assay on CP262 was “inactive” throughout. For the same compound, in the assay with CP265, the Potency entry is “inactive”.
As for `O=C(Nc1ccc([N+](=O)[O-])cc1)Nc1ccc([N+](=O)[O-])cc1`, the Potency entry with ATS95, with C2A, in the assay with CP185, with CP191, in the assay on CP192 and in the assay on CP194 was “inactive” throughout. The Potency result with CP201, in the assay on CP203, in the assay on CP211, with CP217, with CP238 and in the assay with CP247 was “inactive” throughout. Moreover, the Potency result in the assay with CP250, in the assay on CP252, in the assay on CP256, in the assay with CP262 and in the assay with CP265 was “inactive” in each case. The figures for the Potency with CP237 and in the assay on CP260 were 3.98 µM (active) and 3.55 µM (active), respectively.
Take `NS(=O)(=O)Cc1noc2ccccc12`: the Potency result with ATS95, in the assay with C2A, in the assay with CP185, in the assay with CP191, with CP192 and in the assay with CP194 was “inactive” each time. In addition, the Potency entry in the assay on CP201, in the assay on CP203, in the assay on CP211, in the assay with CP215, with CP217 and in the assay with CP237 was “inactive” in each case. Also, the Potency entry in the assay on CP238, in the assay on CP247, with CP250, in the assay on CP252, in the assay on CP256 and with CP260 was “inactive” each time. In addition, the Potency result in the assay with CP262 and in the assay on CP265 was “inactive” throughout.
